The target of experiment [1] is Alpha-galactosidase A (Homo sapiens) (UniProt P06280). The experiment in a line: Counterscreen for Glucocerebrosidase Inhibitors: qHTS Assay for Human alpha-Galactosidase at pH 4.5 (AID 992). Further: 0% is about no effect. Put shortly:
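Read-out is 4-methylumbelliferone fluorescence (365 nm excitation, 440 nm emission) after a pH 10 NaOH/glycine stop. Reactions held 2 nM enzyme and 80 uM substrate at pH 4.5 for 20 min at room temperature.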
For orientation: Counterscreens check selectivity or assay interference.

In experiment [2] the target is alpha-glucosidase (Oryza sativa, rice) (UniProt Q653V4). The experiment in a line: Counterscreen for Glucocerebrosidase Inhibitors: qHTS Assay for Rice alpha-Glucosidase at pH 5.0 (AID 997).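 Further: 0% = full activity with enzyme and -100% = basal without enzyme.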 Put shortly: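 Rice alpha-glucosidase (4 nM final) with 400 uM 4-methylumbelliferyl-alpha-D-glucopyranoside in citrate buffer pH 5.0, 20 min at room temperature, stopped at pH 10; fluorescence 365/440 nm, compounds 0.7 nM–77 uM, AC50 from Hill fits.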

Experiment [3] in a line: qHTS Assay for Lipid Storage Modulators (AID 1519; calls by dose curve; on activity change, negative = inhibition: on the % scale 0 is the no-effect control and ±100 the full control effect). The following applies: Drosophila S3 cells, BODIPY lipid droplet/cell ratio, laser cytometry, cells loaded with oleic acid. The method in brief:
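Cells seeded at 5,000 per well were treated with compounds over a concentration series and loaded with oleic acid (400 uM, as added). Lipid droplet fluorescence (488 nm excitation, 500-530 nm channel) was read by laser-scanning cytometry and normalized to 20 uM Triacsin C.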
Background: In qHTS, concentration-response curves come from the screen itself.

The nature of experiment [4]: Cell Viability - LYMP2-020 (AID 986).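 Further: plate controls were DMSO only for no effect and tetraoctylammonium bromide at 92 µM for full effect; nearly all actives have a fitted effect of over 55% in size.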 Put shortly:
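Human lymphoblastoid LYMP2-020 cells (2500/well) preincubated 5 h at 37 C, then treated 24 h at 37 C. Viability measured as intracellular ATP by CellTiter-Glo luminescence after 30 min at room temperature; AC50 from Hill fits.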

Experiment [5] in a line: Cell Viability - LYMP2-022 (AID 987).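 Further: 0% = DMSO alone and full effect = tetraoctylammonium bromide at 92 µM; nearly all actives have a fitted effect of over 55% in size.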 The method in brief:
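LYMP2-022 lymphoblastoid cells (2500/well, complete medium) were treated with compounds for 24 hours at 37 C; intracellular ATP was then read by CellTiter-Glo luminescence after 30 min at room temperature. AC50 values were derived from Hill-equation fits.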

A short description of experiment [6]: Cell Viability - LYMP2-024 (AID 988).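 Further: plate controls were DMSO only for no effect and 92 µM tetraoctylammonium bromide for full effect; nearly all actives have a fitted effect of over 60% in size.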 Put shortly: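 Human lymphoblastoid LYMP2-024 cells (2500/well) rested 5 hr, then treated with compound for 24 hr at 37 C in complete medium. Viability was measured as intracellular ATP by CellTiter-Glo luminescence. AC50 values came from Hill-equation fits.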
Experiment [7] is described as follows: Cell Viability - LYMP2-026 (AID 989). Further: on the % scale 0 is the no-effect control and ±100 the full control effect; nearly all actives have a fitted effect of over 50% in size. The method in brief: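 Human lymphoblastoid LYMP2-026 cells, 2500/well, exposed to compound 24 h at 37 C in complete medium. Viability as intracellular ATP by CellTiter-Glo luminescence; AC50 from Hill fits of qHTS concentration-response.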
Experiment [8] is described as follows: Cell Viability - LYMP1-002 - Assay at 24 hr (AID 993). Further: on the % scale 0 is the no-effect control and ±100 the full control effect. The method in brief:
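Human lymphoblastoid LYMP1-002 cells (2500/well) treated 24 h at 37 °C; viability as intracellular ATP by CellTiter-Glo luminescence. Tetraoctylammonium bromide as positive control; AC50 from Hill-equation fits of qHTS concentration-response.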

Experiment [9] can be described thus: Cell Viability - LYMP1-002 - Assay at 40 hr (AID 994).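 Further: 0% = DMSO only and full inhibition = 92 µM tetraoctylammonium bromide; nearly all actives have a fitted effect of over 60% in size.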 Put shortly: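 LYMP1-002 human lymphoblastoid cells (2500/well, complete medium) were treated with compounds for 40 hr at 37 C. Intracellular ATP was measured by CellTiter-Glo luminescence, and AC50 values came from Hill-equation fits of concentration-response data; tetraoctylammonium bromide was the positive control.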

The mark [10] stands for this setting: measured here: cell count channel max response.
Setting [11] is: measured here: lipid channel max response.

Here are results for 17 compounds from PubChem BioAssay (NCATS).

Several values for one entry are separate records, joined by “and”; a condition that tells them apart may be missing. Equal entries are not always repeated. Records with an inconclusive call do not appear. Activity calls are given as the source filed them. Unless noted, the call rests on the fitted dose curve; in most records, active means well fitted curve in the direction sought with a large enough effect; inconclusive means small, poorly fitted or top-dose-only effect, or another doubt; inactive means no such curve, though single readings can be large; an effect the other way counts as inactive or inconclusive.

Alpha-galactosidase A (Homo sapiens), sequence (P06280 whole entry, looked up): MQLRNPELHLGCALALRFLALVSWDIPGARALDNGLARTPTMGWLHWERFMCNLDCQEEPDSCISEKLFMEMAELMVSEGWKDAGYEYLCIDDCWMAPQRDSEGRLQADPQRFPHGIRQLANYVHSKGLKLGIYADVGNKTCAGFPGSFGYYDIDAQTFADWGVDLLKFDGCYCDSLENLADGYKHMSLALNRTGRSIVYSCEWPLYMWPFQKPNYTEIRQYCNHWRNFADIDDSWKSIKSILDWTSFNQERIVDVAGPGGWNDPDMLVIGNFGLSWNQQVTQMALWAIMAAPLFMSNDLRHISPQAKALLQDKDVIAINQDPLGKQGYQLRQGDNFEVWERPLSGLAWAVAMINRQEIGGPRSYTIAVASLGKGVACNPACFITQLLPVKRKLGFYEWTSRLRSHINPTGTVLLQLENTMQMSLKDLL

`O=C1c2c(O)ccc(O)c2C(=O)c2c(NCCNCCO)ccc(NCCNCCO)c21`: the result in experiment [1] and in experiment [2] was inactive. For the same compound, the figures for the activity change, negative = inhibition in [3] (at 25.7 µM (top of the series)) and in experiment [3] (at 57.5 µM (top of the series)) were 0.282% (inactive) and -5.29% (inactive), respectively. The max response is -20.6% and -20.2% in experiment [3] (setting [10]); -20.7% and -20.9% in experiment [3] (setting [11]).

On to `CN1CCC(=C2c3ccccc3C=Cc3ccccc32)CC1`, for which the result in experiment [1] and in [2] was inactive. The activity change, negative = inhibition in experiment [3] (at 25.7 µM (top of the series)) is -4.01% (inactive); in experiment [3] (at 57.5 µM (top of the series)), 0.516% (inactive). Besides, the max response in [3] (setting [10]) is 4.35% and -11%; in [3] (setting [11]), -0.358% and -12.9%.

As to `Clc1ccc(C(c2ccccc2Cl)C(Cl)Cl)cc1` (stereo not drawn), the call in [4], in experiment [5], in [6], in [7], in [1] and in [8] was inactive. In experiment [2], the compound was called inactive. Further, in experiment [9], the Potency result was “inactive”. Also, the activity change, negative = inhibition in experiment [3] (at 57.5 µM (top of the series)) was 11.4% (inactive) and -0.0471% (inactive). For the same compound, the max response in experiment [3] (setting [10]) is 11% and -19.2%; in experiment [3] (setting [11]) it was 22.4% and -18.8%.

With `Nc1nc2c(ncn2COC(CO)CO)c(=O)[nH]1`, the result in experiment [1] and in experiment [2] was inactive. The activity change, negative = inhibition in [3] (at 25.7 µM (top of the series)) was -0.899% (inactive); in [3] (at 57.5 µM (top of the series)), -0.373% (inactive). Further, the max response in experiment [3] (setting [10]) is 0.439% and 44.9%; in experiment [3] (setting [11]), 0.456% and 46.2%.

For `CN(C)C(=N)N=C(N)N`, the activity change, negative = inhibition is 1.15% (inactive) in experiment [3] (at 25.7 µM (top of the series)) and 9.29% (inactive) in experiment [3] (at 57.5 µM (top of the series)). Further, the max response is 14.6% and 3.67% in [3] (setting [10]); 15.2% and 21.7% in experiment [3] (setting [11]).

Take `Cc1cnc(C(=O)NCCc2ccc(S(=O)(=O)NC(=O)NC3CCCCC3)cc2)cn1`: the compound was classed as inactive in [1] and in experiment [2]. Besides, the activity change, negative = inhibition in [3] (at 25.7 µM (top of the series)) is 1.51% (inactive); in [3] (at 57.5 µM (top of the series)), 0.481% (inactive). Further, the max response in [3] (setting [10]) is -0.601% and 30.7%; in [3] (setting [11]), 0.0944% and 30.2%.

Consider `Nc1c2c(nc3ccccc13)CCCC2`, for which the call in experiment [4], in [5], in experiment [6], in experiment [7], in experiment [1] and in experiment [8] was inactive. For the same compound, the compound was called inactive in [2]. In addition, in experiment [9], the Potency entry is “inactive”. Moreover, the activity change, negative = inhibition in experiment [3] (at 25.7 µM (top of the series)) is 0.95% (inactive); in experiment [3] (at 57.5 µM (top of the series)) it was 2.49% (inactive). Also, the max response in [3] (setting [10]) is -0.801% and 25.5%; in experiment [3] (setting [11]), -0.834% and 27.2%.

Consider `Fc1ccc([C@@H]2CCNC[C@H]2COc2ccc3c(c2)OCO3)cc1`, for which the outcome in [1] and in [2] was inactive. Moreover, the activity change, negative = inhibition in experiment [3] (at 57.5 µM (top of the series)) was -0.973% (inactive). Further, the max response was -19.9% in [3] (setting [10]) and -18.8% in experiment [3] (setting [11]).

As for `CC(C)C(=O)Nc1ccc([N+](=O)[O-])c(C(F)(F)F)c1`, the call in experiment [4], in experiment [5], in experiment [6], in experiment [7], in experiment [1] and in experiment [8] was inactive. Moreover, the outcome in experiment [2] was inactive. Also, the Potency result in experiment [9] was “inactive”.

With `Cc1ccc(C(=O)Nc2ccc(S(=O)(=O)O)c3cc(S(=O)(=O)O)cc(S(=O)(=O)O)c23)cc1NC(=O)c1cccc(NC(=O)Nc2cccc(C(=O)Nc3cc(C(=O)Nc4ccc(S(=O)(=O)O)c5cc(S(=O)(=O)O)cc(S(=O)(=O)O)c45)ccc3C)c2)c1`, the compound was called inactive in experiment [1] and in experiment [2]. In addition, the activity change, negative = inhibition in experiment [3] (at 57.5 µM (top of the series)) is 2.55% (inactive) and 9.29% (inactive). In addition, the max response in experiment [3] (setting [10]) was -19.7% and 7.39%; in experiment [3] (setting [11]), -18.9% and 17.7%.

`O=c1c(O)c(-c2ccc(O)c(O)c2)oc2cc(O)cc(O)c12`: the call in experiment [1] and in experiment [2] was inactive.

Consider `Cc1ccc(-c2cc(C(F)(F)F)nn2-c2ccc(S(N)(=O)=O)cc2)cc1`, for which the outcome in experiment [4], in experiment [5], in experiment [6], in experiment [7] and in [8] was inactive. Moreover, in experiment [9], the Potency entry is “inactive”. Also, the activity change, negative = inhibition in [3] (at 57.5 µM (top of the series)) is 7.63% (inactive). In addition, the max response in experiment [3] (setting [10]) was determined as 18.8%; in experiment [3] (setting [11]), 30%.

With `CC(C)Cc1ccc(C(C)C(=O)O)cc1` (stereo not drawn), the compound was called inactive in [1] and in [2].

Consider `COc1ccc(CCN(C)CCCC(C#N)(c2ccc(OC)c(OC)c2)C(C)C)cc1OC` (stereo not drawn), for which the compound was called inactive in experiment [8].

Turning to `CN(Cc1cnc2nc(N)nc(N)c2n1)c1ccc(C(=O)N[C@@H](CCC(=O)O)C(=O)O)cc1`, the call in experiment [1] and in experiment [2] was inactive. The activity change, negative = inhibition in experiment [3] (at 57.5 µM (top of the series)) was 0.2% (inactive). Moreover, the max response is -11.7% in experiment [3] (setting [10]) and -9.12% in experiment [3] (setting [11]).

As for `NC(=O)OCC(COC(N)=O)c1ccccc1`, the compound was classed as inactive in experiment [1] and in experiment [2]. Also, the activity change, negative = inhibition in [3] (at 57.5 µM (top of the series)) is -4.42% (inactive). The max response in [3] (setting [10]) is -0.783%; in [3] (setting [11]) it was -3.41%.

With `COc1nc(C)nc(Cl)c1NC1=NCCN1`, the result in [1] and in experiment [2] was inactive. Also, the activity change, negative = inhibition in experiment [3] (at 25.7 µM (top of the series)) is -2% (inactive). Further, the max response in experiment [3] (setting [10]) is -13%; in experiment [3] (setting [11]), -15%.
